# Laboratory results from the supplement of paper PMC4380459.
# Tested on: tubulin (bovine brain)
# Assay: tubulin polymerization end-point dOD, fold change relative to DMSO vehicle; higher = more polymerization (stabilization)
# Details: 50 µM; 60 min; 37 °C
# Method in brief: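 Using the Cytoskeleton HTS-Tubulin polymerization kit, 4 mg/ml bovine brain tubulin in G-PEM buffer (PIPES pH 6.9, MgCl2, EGTA, GTP) was combined on ice in 384-well plates with compound at a final 50 μM in 0.5% DMSO. After warming to 37°C in a Tecan reader, the plates were read at 340 nm once a minute for 1 hour. Values give the end-point change in optical density as percent fold change over DMSO vehicle, normalized per run with the means and standard deviations of DMSO and reference-control wells.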
row,SMILES,tubulin polymerization end-point dOD [%]
1,O=C(Nc1ncc(Cc2ccc(F)cc2)s1)c1ccc2c(c1)OCO2,20.1
2,O=C(N/N=C/c1ccc2c3c(cccc13)CC2)C1COc2ccccc2O1 (stereo not given),28.5
3,O=C(Nc1ncc(Cc2ccccc2)s1)c1sc2ccccc2c1Cl,-14.2
4,COc1ccccc1NC(=O)CSc1nnc(-c2cc(OC)c(OC)c(OC)c2)n1C,-33.1
5,COc1ccccc1N1CC[NH+](Cc2c(-c3ccccc3)nc3sccn23)CC1,-21.9
6,C/C(=N\Nc1cc(-c2ccccc2)nc(C)n1)c1ccc(C)cc1,-7.02
7,COc1ccc(-n2nnnc2SCc2cc3c(cc2Br)OCO3)cc1,-14.8
8,Cc1ccc(C(=O)Nc2nc3ccc(Cl)cc3s2)cn1,-82.9
9,COC(=O)Nc1nc2cc(Sc3ccccc3)ccc2[nH]1 [Fenbendazole],-27.1
10,COc1ccc2nc(/C=C/c3cccc(F)c3)sc2c1,6.83
11,CCOc1ccc2nc(SCC(=O)Nc3ccc(OC)cc3OC)c(C)cc2c1,14.5
12,Cc1ccc(NC(=O)c2cc(F)c(Cl)cc2Cl)nc1,-57.6
13,COc1ccc(OC)c(NC(=O)CSc2nc3ccc(OC)cc3cc2C)c1,-30.7
14,O=C(N/N=C/c1cccs1)c1n[nH]c2c1CCC2,12.9
15,COc1cc(C(=O)Nc2ccc3c(c2)Nc2ccccc2CC3)cc(OC)c1OC,-20.1
16,Cc1ccc(/C=N/NC(=O)c2ccc3c(c2)OCO3)cc1,-38.5
17,O=c1[nH]c(CSc2ccccc2)nc2sc3c(c12)CCC3,-9.09
18,Cc1cnc(C(=O)Nc2ncc(Cc3cccc(C)c3Cl)s2)cn1,-85.7
19,c1ccc(CCc2nc3c4ccccc4ncn3n2)cc1,-31.9
20,COc1ccccc1NC(=O)CSc1nnc(-c2cccnc2)n1-c1ccccc1C,-57.2
21,CC(=O)c1c(C)[nH]c(C(=O)Nc2ccc(N3CCCC3)cc2)c1C,27.6
22,CCc1ccccc1NC(=O)CSc1nc2cc3c(cc2cc1C#N)OCO3,56.6
23,COc1ccc(C)cc1NC(=O)CSc1nc2ccc(C(C)C)cc2cc1C#N,-41.3
24,Cc1cc2cc3c(cc2nc1SCC(=O)Nc1ccccc1Br)OCO3,-1.3
25,COc1ccc(OC)c(NC(=O)CSc2nc3cc4c(cc3cc2C)CCC4)c1,20.5
26,O=C(Nc1ncc(Cc2ccccc2Cl)s1)c1ccncc1,-29.4
27,Cc1cccc(N2CCN(C(=O)c3cc(Cl)ccc3Cl)CC2)c1,-45.7
28,CCc1cc2cc(OC)ccc2nc1SCC(=O)Nc1ccccc1C,104
29,O=C(Nc1ccc2c(c1)OCCO2)C(=O)Nc1cccc2ncccc12,-9.86
30,COc1ccc(Cl)cc1NC(=O)C1CCCN1C(=O)Nc1ccccc1OC (stereo not given),-2.01
